From PubChem
Mtb FBA inh: inhibitors of M. tuberculosis fructose-bisphosphate aldolase; P9WQA3; actives 2.3% (n = 360,000); purified M. tuberculosis FBA, fluorescence read-out; inhibition, % at 1 µM
Target sequence (P9WQA3 whole entry, looked up): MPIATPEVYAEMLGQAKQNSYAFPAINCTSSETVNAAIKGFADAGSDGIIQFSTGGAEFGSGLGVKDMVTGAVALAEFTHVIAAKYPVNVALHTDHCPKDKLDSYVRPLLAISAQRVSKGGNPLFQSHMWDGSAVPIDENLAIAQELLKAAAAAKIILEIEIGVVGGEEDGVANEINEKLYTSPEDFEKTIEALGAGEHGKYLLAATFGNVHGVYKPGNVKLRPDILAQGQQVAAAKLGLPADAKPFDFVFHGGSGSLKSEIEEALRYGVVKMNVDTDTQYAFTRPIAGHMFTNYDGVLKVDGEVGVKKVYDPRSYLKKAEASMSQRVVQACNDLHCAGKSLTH
SARS 3CLpro inh: SARS-CoV 3CLpro protease inhibition. AID 1706. actives 0.14% (n = 290,000). recombinant SARS-CoV 3CLpro, quenched FRET peptide cleavage. inhibition, % at 6 µM; in the data active = inhibition above about 12%
FadD28 FP inh: inhibitors of Mycobacterium tuberculosis FadD28 bisubstrate binding; FadD28 bisubstrate probe binding, fluorescence polarization; inhibition, % at 12.5 µM; actives 0.22% (n = 360,000); in the data active = inhibition above about 8.5%, passing the limit was not always enough
GDH-TPI counter-1: GDH-TPI coupled enzyme inhibition counter-screen; GDH-TPI coupled enzyme counterscreen, NADH absorbance; inhibition, % at 4.8 µM; actives 1.2% (n = 360,000); in the data active = inhibition above about 30%
Mtb BioA inh: inhibitors of Mycobacterium tuberculosis BioA enzyme; actives 0.096% (n = 360,000); inhibition, % at 9.99 µM; purified M. tuberculosis BioA enzyme, plate reader; in the data active = inhibition above about 40%
Mtb FBA confirm: confirmation of M. tuberculosis fructose-bisphosphate aldolase inhibitors | shares compounds with Mtb FBA inh | purified M. tuberculosis FBA, fluorescence read-out | inhibition, % at 1 µM | actives 78% (n = 5,600)
GDH-TPI counter-2: inhibits GDH-TPI coupling enzymes, flagging Mtb FBA hits; actives 81% (n = 5,600); AID 652141; shares compounds with Mtb FBA inh; inhibition, % at 1 µM; GDH-TPI coupled enzyme counterscreen, fluorescence; in the data active = inhibition above about 10%
GDH-TPI DR: inhibits GDH-TPI coupling enzymes in dose response | IC50, µM | shares compounds with Mtb FBA inh | GDH-TPI coupled enzyme assay, fluorescence, artifact counterscreen | AID 652145 | actives 79% (n = 170); call rule not given here
A number is an active result; n = inactive; x = no result given; + = active, no number. The list is not random: actives were taken first. Their share in the collection is about 3.1%. Cut-off read from the data, not from the text of the source, unless noted: active = inhibition above about 27%; inactive = the rest.

SMILES	Mtb FBA inh	SARS 3CLpro inh	FadD28 FP inh	GDH-TPI counter-1	Mtb BioA inh	Mtb FBA confirm	GDH-TPI counter-2	others
COc1ccccc1CCC(=O)Nc1ccc2c(c1)c(=O)n(C)n2Cc1ccc(F)cc1	105	x	n	n	n	94	77
CN(C(=O)C1CCCO1)c1nnc(-c2ccncc2)s1 (stereo not given)	63	n	n	n	n	104	89
C[C@H]1CN([C@@H](C)CO)C(=O)Cc2cc(NC(=O)Nc3ccc(F)cc3)ccc2O[C@@H]1CN(C)Cc1ccccc1	x	x	x	x	n	x	x
CNc1cccc(-c2cc(OC)c(OC)c(OC)c2)n1	n	x	n	n	n	x	x
CN(Cc1ccc(F)cc1)C(=O)CNC(=O)c1cccs1	63.9	x	n	n	n	n	n
O=C(CSc1ccccc1)Nc1ccc(-c2nc3ccccc3[nH]2)cc1	n	n	n	n	x	x	x
CCOc1c2ccc(C(=O)NCc3ccc4c(c3)OCO4)cc2nn1CC	50.8	n	n	n	n	102.0	84.0
CCCNC(=O)N1C[C@H](O)COC[C@@H]2O[C@H](CC(=O)N3CCC(Cc4ccccc4)CC3)CC[C@H]21	x	x	x	x	n	x	x
C[C@@H]1CN([C@@H](C)CO)C(=O)c2cc(NC(=O)c3ccccc3)ccc2O[C@@H](C)CCCCO[C@@H]1CN(C)C(=O)C1CCCCC1	x	x	x	x	n	x	x
O=C(c1cccn2c(=O)c3cc(Cl)ccc3nc12)N1CCOCC1	45	n	n	n	n	n	n
CCN(CC)CCN1C(=O)c2ccccc2NC1c1ccc(F)cc1 (stereo not given)	45.0	n	n	n	n	129.1	117.2
Cc1ccc(-c2nc3cc(NC(=O)C(C)C)ccc3o2)cc1C	45	n	n	n	n	50	35
COCC(=O)N(C)c1nnc(-c2ccccn2)s1	52	n	n	n	n	92	69
NC(=O)COc1ccc2oc(-c3ccccc3)cc(=O)c2c1	77.1	n	n	n	n	n	n
CN(C(=O)C1CCOC1)c1nnc(-c2ccccn2)s1 (stereo not given)	n	n	n	n	n	x	x
Cc1ccn2c(NC(C)(C)C)c(-c3cccs3)nc2c1	33.2	n	n	n	x	+	+
O=C(NC1CCCc2c1cnn2-c1cc(F)cc(F)c1)c1cc[n+]([O-])cc1 (stereo not given)	n	n	n	n	n	x	x
Cc1cc(-c2ccccc2)cc(-c2ccccc2)[n+]1CCc1ccccc1	n	x	n	n	n	x	x
O=C(C[C@H]1CC[C@H](NC(=O)Nc2cc(F)ccc2F)[C@@H](CO)O1)NCc1ccccn1	x	x	x	x	n	x	x
COC(=O)C1(C)CCc2cc(OC)ccc2C1=O (stereo not given)	n	n	n	n	n	x	x
CC(C)NC(=O)Nc1ccc2c(c1)C(=O)N([C@@H](C)CO)C[C@H](C)[C@@H](CN(C)S(=O)(=O)c1cn(C)cn1)OCCCC[C@H](C)O2	x	x	x	x	n	x	x
O=C(NCC1CC1)c1ccc2c3n(nc2c1)-c1ccc(Cl)cc1CO3	n	x	n	n	n	x	x
O=C(C[C@H]1C[C@H]2c3cc(NS(=O)(=O)c4ccc(F)cc4)ccc3O[C@H]2[C@@H](CO)O1)NCc1ccc(Cl)cc1	x	x	x	x	n	x	x
CCCCCC(=O)Nc1cccc(-c2nc3ncccc3o2)c1	41	n	n	n	n	72	61
NC(=O)c1ccccc1NC(=O)/C=C/c1ccc(Cl)cc1	n	n	n	n	n	x	x
SMILES	Mtb FBA inh	SARS 3CLpro inh	FadD28 FP inh	GDH-TPI counter-1	Mtb BioA inh	Mtb FBA confirm	GDH-TPI counter-2	others
CC(C)CN(C(=O)c1cc([N+](=O)[O-])cc([N+](=O)[O-])c1)C1CCS(=O)(=O)C1 (stereo not given)	n	x	n	n	n	x	x
Nc1cc(OC(=O)c2ccco2)nn1S(=O)(=O)c1ccc(F)cc1	29.7	n	n	n	n	+	141.8
COc1cccc2c(=O)c(C/C=C(/C)Cl)c(C)[nH]c12	39.4	n	n	n	n	49.8	41.6
CN(C(=O)C1CCCO1)c1nnc(-c2ccccn2)s1 (stereo not given)	68	n	n	n	n	160	146
CCOC(=O)c1cc2c(=O)n3ccccc3nc2n(Cc2ccco2)c1=NC(=O)c1ccc(OC)cc1OC	103.9	n	n	n	x	91.3	88.1
CC(C)NC(=O)N(C)C[C@@H]1Oc2c(NS(=O)(=O)c3cccs3)cccc2C(=O)N([C@@H](C)CO)C[C@@H]1C	x	x	x	x	n	x	x
COc1ccc(/C=N/Nc2nc3ccccc3[nH]2)cc1OC	n	n	n	n	n	x	x
CNc1cncc(-c2ccc(OC)cc2OC)n1	52	x	n	n	n	n	n
Cc1cn2c(nc(=O)c3cccnc32)s1	36	n	n	n	x	107	87
COc1ccc(-c2c(C#N)c(N)nc3c2CCCCCC3)cc1OC	n	n	n	n	n	x	x
C[C@@H]1CN([C@H](C)CO)C(=O)Cc2cc(NC(=O)c3ccncc3)ccc2O[C@@H]1CN(C)Cc1ccc(Cl)c(Cl)c1	x	x	x	x	n	x	x
CCCc1cc(=O)oc2cc(C)cc(OCC(=O)NCCCN3CCCC3=O)c12	66.4	n	n	n	n	+	+
CCN(CC)CCN1C(=O)c2ccccc2NC1c1ccc(Br)cc1 (stereo not given)	84.3	n	n	n	x	120.7	101.0
CCOc1ccc(/C=N/n2cc(-c3ccccc3)[nH]c2=S)cc1	67	n	n	n	n	89	80
CC(=O)N(C)C[C@H]1Oc2cc(-c3ccccc3C)ccc2S(=O)(=O)N([C@@H](C)CO)C[C@@H]1C	x	x	x	x	n	x	x
CCc1cc(=O)oc2cc(C)cc(OC(C)C(=O)NC3CC(C)(C)NC(C)(C)C3)c12 (stereo not given)	72	n	n	n	n	49	42
O=C(Nc1ccccc1)N[C@H]1CC[C@@H](CCn2cc(C3(O)CCCC3)nn2)O[C@@H]1CO	x	x	x	x	n	x	x
CO[C@H]1CN(C)C(=O)c2ccc(NC(C)=O)cc2OC[C@@H](C)N(CCc2ccccc2)C[C@H]1C	x	x	x	x	n	x	x
O=C(O)C(Oc1ccc2cc(-c3ccc(Cl)cc3)c(=O)oc2c1)c1ccccc1 (stereo not given)	104	n	n	n	n	+	+
CCOC(=O)/C(C#N)=C1/C=C(C)NC(c2ccccc2O)=N1	n	n	n	n	n	x	x
COc1cccc(S(=O)(=O)Nc2ccc3c(c2)[C@@H]2C[C@@H](CC(=O)NCCc4ccccc4)O[C@@H](CO)[C@@H]2O3)c1	x	x	x	x	n	x	x
CCc1cc(=O)oc2cc(C)cc(OC(C)C(=O)NCCCN3CCCC3=O)c12 (stereo not given)	86.7	n	n	n	x	n	n
CCOc1ccc(CCN2C(=S)N([C@@H](CC(C)C)CN3CCCC3CN3C(=S)NC[C@@H]3Cc3ccc(O)cc3)C[C@@H]2Cc2ccc(O)cc2)cc1 (stereo not given in full)	n	x	n	n	n	x	x
Fc1ccccc1-c1nc2ccccc2[nH]1	n	n	n	n	x	x	x
COc1cc2c(cc1O)C(Cc1ccc(O)cc1)NCC2 (stereo not given)	n	n	n	n	n	x	x
CN1CCN(C(=O)C[C@@H]2CC[C@@H]3[C@H](COC[C@@H](O)CN3C(=O)C3CCCC3)O2)CC1	x	x	x	x	n	x	x
